Experimental data reported in PubChem BioAssay.
Values joined by “and” are separate entries in the source; they are usually repeats but may differ in a detail not shown here. Identical values can stand only once. Active and inactive are the calls of the source. Unless noted, how the calls were made is not given here.

Experiments:
[1] = test system: XIP peptide (Xip251-270) binding; test: XIP fragment 251-270 binding compounds – biochemical, small-molecule microarray, fluorescence 635/667 nm, 0.1 µg/mL protein, primary screen (AID 1182); settings: fluorescent protein binding, 635 nm, higher = more signal, called active from +8 up or from −8 down
XIP peptide (Xip251-270) = test: compounds binding XIP fragment 251-270 – biochemical, small-molecule microarray, fluorescence 635/667 nm, 0.5 µg/mL protein, primary screen (AID 1183); settings: fluorescence 635 nm, higher = more signal
[2] = blood-stage malaria parasite viability loss – strain 3D7, DAPI fluorescence, 100 nL, primary screen (AID 1184);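 further: parasites grown inside human red blood cells in medium with human serum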; settings: P. falciparum 3D7 growth, 3 d, higher = more signal
[3] = biological target: Homeobox protein Hox-A13 (Mus musculus) (UniProt Q62424); test: disruptors of Hoxa13 oligonucleotide interaction – biochemical, fluorescence polarization, labeled oligonucleotide, primary screen (AID 1185); settings: Hoxa13:DNA binding, 15 min, higher = more signal, called active from +8 up or from −8 down
Sequence of Homeobox protein Hox-A13 (Mus musculus) (Q62424 whole entry, looked up): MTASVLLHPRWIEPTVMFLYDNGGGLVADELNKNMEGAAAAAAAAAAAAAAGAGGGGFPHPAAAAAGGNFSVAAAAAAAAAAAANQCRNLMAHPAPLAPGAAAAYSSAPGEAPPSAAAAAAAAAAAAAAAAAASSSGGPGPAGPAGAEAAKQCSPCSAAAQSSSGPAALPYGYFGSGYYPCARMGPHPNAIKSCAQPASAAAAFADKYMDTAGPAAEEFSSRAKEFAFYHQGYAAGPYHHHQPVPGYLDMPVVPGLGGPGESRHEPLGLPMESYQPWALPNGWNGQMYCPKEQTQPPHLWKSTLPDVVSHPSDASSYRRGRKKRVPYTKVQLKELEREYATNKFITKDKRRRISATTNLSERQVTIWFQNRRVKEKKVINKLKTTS

[4] = blockers of DNA damage checkpoint Chk1 activation – imaging, HeLa, hydroxyurea, phospho-Chk1 antibody, percent positive cells, primary screen (AID 1186); settings: hydroxyurea-induced phospho-Chk1 immunofluorescence imaging, higher = more signal
[5] = blockers of DNA damage checkpoint Chk1 activation – imaging, HeLa, hydroxyurea, phospho-Chk1 nuclear intensity, primary screen (AID 1187); settings: hydroxyurea-induced phospho-Chk1 immunofluorescence imaging, higher = more signal

SMILES	composite z-score [1]	composite z-score (XIP peptide (Xip251-270))	z-score [2]	z-score [3]	z-score [4]	z-score [5]
C[C@@H]1CC[C@H]2C(=O)NC[C@@H](O)CN2[C@H]1c1ccc(Br)cc1	0.21 (inactive) and 0.567 (inactive)	0.22 and 0.889	-0.601 and 0.863	-2.22 (inactive) and -1.74 (inactive)	–	–
CC(C)=CCCC(C)=CCON=C1C[C@@H](O)[C@@H](O)[C@@H]2[C@@H]3C(=O)N([C@@H](C)c4ccccc4)C(=O)[C@@H]3CC[C@H]12	1.32 (inactive)	0.105	-0.12	-0.414 (inactive)	–	–
COC(=O)[C@@]1(Cc2ccc(F)cc2)[C@H]2c3cc(C(=O)N4CCCC4)n(Cc4c(CO)[nH]cc(C)c4=O)c3C[C@H]2CN1C(=O)c1ccccc1	1.1 (inactive) and 0.516 (inactive)	-0.307 and 0.761	-1.4 and -1.6	-5.99 (inactive) and -5.23 (inactive)	0.113 (inactive) and 0.998 (inactive)	0.0243 (inactive) and 0.533 (inactive)
CCOC(=O)C[C@H]1[C@H](OC(=O)c2ccccc2-c2ccccc2)[C@@H](NC(=O)Cc2ccc(OC)cc2)c2cc(OCCCO)ccc2N1C(=O)Cc1ccc(OC)cc1	0.645 (inactive) and -0.44 (inactive)	0.0988 and -0.0465	-1.83 and -1.26	-0.622 (inactive) and -3.3 (inactive)	-0.901 (inactive) and 0.898 (inactive)	-0.496 (inactive) and 0.836 (inactive)
CO[C@H]1COC(=O)CC=C[C@@H](C)COC(=O)[C@H](CCSC)NC(=O)CC=C[C@@H]1C	0.218 (inactive) and 0.322 (inactive)	0.421 and 0.562	-1.51 and -0.356	-0.947 (inactive) and -0.902 (inactive)	–	–
COC(=O)C1=C2N(Cc3ccccc3)C(C)=C(C(=O)OC)[C@@H](c3ccccc3)N2C(=O)[C@](O)(C(=O)OC)C1	0.109 (inactive) and 0.0955 (inactive)	0.23 and 0.64	0.166 and -0.0932	-5.1 (inactive) and -1.13 (inactive)	–	–
COCn1c2ccccc2c2nnc(C(C)=O)nc21	-0.0478 (inactive) and 0.199 (inactive)	-0.392 and -0.333	-1.12 and -1.29	0.732 (inactive) and 0.896 (inactive)	–	–
O=c1n(-c2ccccc2)c(=O)n2n1CC[C@@H]1C(=NOC[C@@H](O)COCc3ccco3)[C@H]3O[C@H]3[C@@H](O)[C@@H]12	0.0643 (inactive) and 0.158 (inactive)	0.0433 and -0.0465	-1.77 and -0.681	-0.683 (inactive) and -1.44 (inactive)	–	–
C=CCN(C(=O)C(c1cccs1)N(C(=O)/C=C\C(=O)O)c1ccc(CCO)cc1)C(C)(C)C (stereo not given)	0.356 (inactive) and 1.08 (inactive)	-0.998 and 0.187	-0.21 and -0.719	0.0682 (inactive) and -0.369 (inactive)	0.632 (inactive) and 1.03 (inactive)	0.344 (inactive) and 0.743 (inactive)
Cc1ccc(S(=O)(=O)N[C@@H]2COC(=O)CC=C[C@@H](C)[C@@H]3C=C[C@H](O)[C@@H](COC(=O)CC=C[C@H]2C)O3)cc1	0.061 (inactive) and -0.148 (inactive)	-0.179 and 0.167	1.03 and -1.19	-1.86 (inactive) and -1.1 (inactive)	–	–
COC(=O)C1=C(C)N(Cc2ccccc2)[C@]23O[C@](C(=O)OC)(C(=O)N2[C@@H]1c1ccccc1)[C@@H](c1ccccc1)[C@@H]3C(=O)c1ccccc1	0.114 (inactive) and 0.416 (inactive)	-0.0935 and 0.0333	-0.362 and 0.318	-0.11 (inactive) and -0.0833 (inactive)	–	–
Cc1cc2c(nc1C)CCCN2CC(C)ON=C[C@@H](C)[C@H](OCc1ccccc1)C(C)C (stereo not given in full)	-0.144 (inactive)	-0.0166	0.5	-0.838 (inactive)	–	–
C=CCN(CCCCC)C(=O)C1N(CCCCCCO)C(=O)C2C(C(=O)O)C3C=CC21O3 (stereo not given)	0.0579 (inactive) and 0.042 (inactive)	0.69 and 0.714	2.33 and 1.76	-1.18 (inactive) and -1.07 (inactive)	0.99 (inactive) and 1.26 (inactive)	0.616 (inactive) and 0.8 (inactive)
COC(=O)C1=C(C)N(Cc2ccccc2)[C@]23O[C@](C(=O)OC)(C(=O)N2[C@@H]1c1ccccc1)[C@H]1CCCC(=O)[C@H]13	0.472 (inactive) and 0.134 (inactive)	-0.0169 and 0.279	0.0733 and -0.727	-4.3 (inactive) and 0.514 (inactive)	–	–
CC(CO)N1C(=O)[C@@H]2C3C(=O)OCCC=C[C@H]3OC23C=CCN(C(C)(C)C)C(=O)[C@@H]13 (stereo not given in full)	-0.516 (inactive) and 0.463 (inactive)	-0.947 and -0.179	0.35 and 0.567	-5.55 (inactive) and -5.92 (inactive)	0.545 (inactive) and -0.0027 (inactive)	-0.0537 (inactive) and -0.28 (inactive)
COC(=O)[C@H](C)NC(=O)CCC1CC(OC(=O)NCCc2ccc(F)cc2)CC2(CCCC(COC(=O)NCCCN3CCCC3=O)O2)O1 (stereo not given in full)	0.348 (inactive)	0.683	-1.9	-4.1 (inactive)	–	–

SMILES	composite z-score [1]	composite z-score (XIP peptide (Xip251-270))	z-score [2]	z-score [3]	z-score [4]	z-score [5]
COC(=O)C1=C(C)N(Cc2ccccc2)C2=C(C(C)=O)C[C@@](O)(C(=O)OC)C(=O)N2[C@@H]1c1ccccc1	0.411 (inactive) and 1.64 (inactive)	-0.358 and 0.645	0.467 and 0.637	-1.52 (inactive) and -2.36 (inactive)	–	–
C=CCN(C(=O)C(c1cccs1)N(C(=O)/C=C\C(=O)O)c1c(Cl)cccc1CO)C(C)(C)C (stereo not given)	-0.0516 (inactive) and 0.0403 (inactive)	0.689 and -1.16	1.83 and 1.67	0.131 (inactive) and -0.43 (inactive)	0.221 (inactive) and 0.501 (inactive)	0.711 (inactive) and 0.634 (inactive)
C=C[C@@H](C)[C@H](O)c1ccc(O)c2ccccc12	-0.299 (inactive) and 0.342 (inactive)	0.892 and 0.102	-0.559 and 0.666	-3.78 (inactive) and -2.87 (inactive)	0.311 (inactive) and 0.801 (inactive)	0.0888 (inactive) and 0.837 (inactive)
CC(C)CCN1CCc2nc(-c3ccccc3)c3c(c2C1)CO[C@@H](C)C3	0.105 (inactive)	0.563	1.77	-3.47 (inactive)	–	–
CCN1C(=O)[C@H]2[C@H]3[C@H](O)[C@H](O)CC(=NOC)[C@@H]3CC[C@H]2C1=O	-0.397 (inactive)	0.774	0.638	1.98 (inactive)	–	–
CCOC(=O)[C@@H]1CC2O[C@]23C[C@@H]1C(=O)N1CCC[C@@H]1[C@H]3O[Si](C)(C)C(C)(C)C (stereo not given in full)	-0.86 (inactive) and -0.342 (inactive)	-0.791 and 0.0241	-0.662 and 1.63	-4.09 (inactive) and -1.56 (inactive)	0.271 (inactive) and 0.387 (inactive)	0.288 (inactive) and 0.549 (inactive)
C#CCCCON=C1C[C@@H](O)[C@@H](O)[C@@H]2[C@@H]3C(=O)N(C4CCCCC4)C(=O)[C@@H]3CC[C@H]12	0.57 (inactive)	0.545	1.43	0.504 (inactive)	–	–
CC(C)C(=O)N[C@@H]1CCCN1C(=O)C=Cc1ccccc1	0.36 (inactive)	0.473	1.99	-1.68 (inactive)	–	–
C=CCN(CCCCC)C(=O)C(c1cccs1)N(C(=O)/C=C\C(=O)O)c1ccc(CCO)cc1 (stereo not given)	-0.141 (inactive) and 0.737 (inactive)	0.861 and -0.198	0.653 and 0.454	-0.227 (inactive) and 0.0535 (inactive)	0.51 (inactive) and 0.163 (inactive)	0.571 (inactive) and -0.0484 (inactive)
CC(C)CON=C1C[C@@H](O)[C@@H](O)[C@@H]2[C@@H]3C(=O)N(c4cccc(Oc5ccccc5)c4)C(=O)[C@@H]3CC[C@H]12	0.0483 (inactive)	0.741	-0.638	0.875 (inactive)	–	–
C[C@@]1([C@@H](NC(=O)Cc2ccccc2)c2ccc(-c3ccccc3)cc2)C[C@H]1C1CCCCC1	0.142 (inactive) and -0.175 (inactive) and -0.0036 (inactive)	0.0261 and -0.867 and 0.444	-1.3 and -0.345 and -1.39	1.49 (inactive) and -0.249 (inactive) and -1.63 (inactive)	0.641 (inactive) and 0.338 (inactive) and 0.416 (inactive)	1.03 (inactive) and 0.448 (inactive) and -0.21 (inactive)
O=C(NN=C1C[C@@H](O)[C@@H](O)[C@@H]2[C@@H]3C(=O)N(Cc4ccc5c(c4)OCO5)C(=O)[C@@H]3CC[C@H]12)OCc1ccccc1	0.974 (inactive)	0.222	0.228	0.0311 (inactive)	–	–
C=CCN(Cc1ccccc1)C(=O)C1N(CCOCCO)C(=O)C2C(C(=O)O)C3C=CC21O3 (stereo not given)	0.463 (inactive) and -0.202 (inactive)	-1.03 and -0.657	-0.506 and -0.253	0.429 (inactive) and -0.659 (inactive)	-0.0844 (inactive) and 1.49 (inactive)	0.031 (inactive) and 1.13 (inactive)
CCCNC(=O)OC[C@H]1O[C@H](CCON=C(C)CCC(=O)OC[C@H]2O[C@H](C#Cc3ccccc3)C=C[C@@H]2Oc2ccc(C)cc2)C=C[C@@H]1Oc1ccc(OC)cc1	-0.238 (inactive)	-0.439	-2.1	-0.983 (inactive)	–	–
COC(=O)C1=C(C)N(Cc2ccccc2)C2=C(C(=O)c3ccccc3)[C@H](c3ccccc3)[C@@](O)(C(=O)OC)C(=O)N2[C@@H]1c1ccccc1	-0.149 (inactive) and -0.059 (inactive)	0.675 and 0.323	-0.467 and 0.501	-1.74 (inactive) and -0.745 (inactive)	–	–
C[C@@H](ON=C1[C@H]2CCn3c(=O)n(-c4ccccc4)c(=O)n3[C@H]2[C@H](O)[C@@H]2O[C@H]12)c1cn([C@H](CO)Cc2ccccc2)nn1	0.764 (inactive)	0.297	-0.516	-2.41 (inactive)	–	–
